Bioassay records deposited in PubChem by several laboratories.
Gli-Sufu block – Gli-Sufu pathway antagonism. Sufu-KO-LIGHT fibroblasts, Gli luciferase reporter luminescence. 0.74% of 340,000 active. inhibition, % at 5 µM. AID 588413;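 active = inhibition above about 55%, limit read from the data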;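 also: 0% = DMSO-treated cells and 100% = wells with medium but no cells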
LRH-1 inv ag – suppresses constitutive activity of human LRH-1. 0.13% of 360,000 active. HEK293T StAR-luciferase reporter, LRH-1 transfected, 24 h. O00482. inhibition, % at 3.6 µM;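 active = inhibition above the mean inhibition of all tested compounds plus 3 SD, cut at about 73% in these data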;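 also: 0% = DMSO wells and 100% = reporter-only cells lacking LRH-1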
Shn3 inh set2 – Schnurri-3 reporter inhibition in Clone20 osteoblasts; Clone20 osteoblast Shn3 3'UTR firefly luciferase, 24 h; inhibition, % at 12.5 µM; 0.52% of 360,000 active;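 active = mean inhibition of at least 75% with every replicate also reaching 75%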;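 also: 0% = median of neutral control wells and 100% = pilot-screen positive control compound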
NCOA2 inhibitor – inhibits human steroid receptor coactivator 2; 0.17% of 370,000 active; Q15596; HEK293 GAL4-SRC2 luciferase reporter, luminescence; inhibition, % at 9 µM;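 active = inhibition above the mean inhibition of all tested compounds plus 3 SD, set per campaign, cut at about 52% in these data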;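 also: 0% = DMSO treated cells and 100% = cells given Gossypol at 36 µM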
SRC1 inh – inhibits human SRC1 coactivator. HEK293 GAL4-SRC1 luciferase reporter, luminescence. inhibition, % at 3.6 µM. 0.12% of 360,000 active. AID 588354;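 active = inhibition above the campaign mean plus 3 SD, with each screening campaign given its own cutoff, cut at about 60% in these data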;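 also: 0% = DMSO treated cells and 100% = gossypol at 36 µM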
NCOA3 inh – inhibitors of human steroid receptor coactivator 3 (SRC3); Q9Y6Q9; AID 588352; HEK293 GAL4-SRC3 luciferase reporter, luminescence; 0.17% of 360,000 active; inhibition, % at 3.6 µM;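 active = inhibition above a per-campaign cutoff, the mean of all compounds plus 3 SD, cut at about 60% in these data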;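 also: 0% = DMSO-treated cells and 100% = gossypol-treated cells at 36 µM; higher means less SRC3-driven luciferase light from the GAL4 reporter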
The depositor's hits bear a star. An excerpt weighted towards active compounds, which were near 1.1% of everything screened.

Screening O=C1C2CC=CCC2C(=O)N1SC(Cl)(Cl)Cl (configuration not stated) returned NCOA2 inhibitor -7.5.
`CC(c1ccccc1)n1cc(C(=O)NC2CCCC2)nn1` (configuration not stated) gave NCOA2 inhibitor -17.9.
`CCN(CC)C(=O)c1ccc(NC(=O)c2cc(S(=O)(=O)N3CCCCCC3)ccc2OC)cc1` gave Gli-Sufu block 13.1, LRH-1 inv ag -1.3, Shn3 inh set2 9.3, NCOA2 inhibitor 15.7, SRC1 inh -21.7 and NCOA3 inh -2.2.
CCOC(=O)c1ccc(-[n+]2c(-c3ccccc3)cc(-c3ccccc3)cc2-c2ccccc2)cc1 was read as Gli-Sufu block 46.8.
Screening CC(=O)OCC12CC(OC(=O)CC(C)C)C(C)=CC1OC1C(O)C(OC(C)=O)C2(C)C12CO2 (configuration not stated) returned Gli-Sufu block 89.5*, LRH-1 inv ag 98.1*, Shn3 inh set2 93.2*, NCOA2 inhibitor 77.1*, SRC1 inh 95.1* and NCOA3 inh 94.6*.
C[C@]12CC[C@H]3[C@@H](CC[C@]4(O)C[C@@H](O)CC[C@]34C=O)[C@@]1(O)CC[C@@H]2C1=CC(=O)OC1 was read as Gli-Sufu block -0.3, LRH-1 inv ag 102.5*, Shn3 inh set2 2.1, NCOA2 inhibitor 53.4*, SRC1 inh 71.4* and NCOA3 inh 81.9*.
`O=c1[nH]c(O)c(N=Nc2ccc3c(c2)OCCO3)c(=O)[nH]1` gave Gli-Sufu block 29.9, LRH-1 inv ag 71.5, Shn3 inh set2 37.4, NCOA2 inhibitor 58.5*, SRC1 inh 66.7* and NCOA3 inh 69.1*.
COc1ccc(C=C2C(=O)NC(=S)NC2=O)cc1 was read as Gli-Sufu block 4.0, LRH-1 inv ag 4.4, Shn3 inh set2 8.9, NCOA2 inhibitor 14.3, SRC1 inh -13.5 and NCOA3 inh -8.4.
`CC1=C(O)C(=O)C=C2C1=CC=C1C2(C)CCC2(C)C3CC(C)(C(=O)O)CCC3(C)CCC12C` (configuration not stated) gave Gli-Sufu block 21.9, LRH-1 inv ag 92.9*, Shn3 inh set2 94.7*, NCOA2 inhibitor -35.1, SRC1 inh 1.0 and NCOA3 inh -8.8.
Screening CCCCn1nnnc1C(CCSC)N1CCC2(CC1)C(=O)NCN2c1ccccc1 (configuration not stated) returned LRH-1 inv ag 17.7, Shn3 inh set2 6.5, NCOA2 inhibitor 8.0, SRC1 inh 6.1 and NCOA3 inh -8.4.
CC(=O)O[C@H]1CCC2C3CC[C@H]4[C@@H](O)[C@H](O)CC[C@]4(C)C3CC[C@@]21C (some centres not stated) was read as Gli-Sufu block 6.5, LRH-1 inv ag -18.6, Shn3 inh set2 96.2*, NCOA2 inhibitor 26.4, SRC1 inh -4.7 and NCOA3 inh -1.1.
`CCOC(=O)[C@]12Cc3cc(Cl)ccc3[C@H]1N(C1CCCCC1)C(=O)c1ccccc12` gave LRH-1 inv ag 84.8*.
Screening COC(=O)C1=C(C(=O)OC)C2OC1c1cc3ccccc3cc12 returned Gli-Sufu block 6.7, LRH-1 inv ag -3.4, Shn3 inh set2 95.2*, NCOA2 inhibitor -12.8, SRC1 inh -20.7 and NCOA3 inh -49.9.
Cc1cc(N2CCNC[C@H]2C)ccc1N1CC[C@@H](O)C1 was read as NCOA2 inhibitor -24.8.
Screening CC12CC[C@H]3[C@@H](CCC4(O)C[C@H](O)CCC34/C=N/NC(=O)c3ccccc3Cl)C1(O)CCC2C1=CC(=O)OC1 (some centres not stated) returned Gli-Sufu block -11.5, LRH-1 inv ag -0.7, Shn3 inh set2 -1.1, NCOA2 inhibitor -19.4, SRC1 inh 8.2 and NCOA3 inh 10.7.
For C=CC1C[N+]2(C)CCC1CC2C(O)c1ccnc2ccccc12 (configuration not stated) the results were NCOA2 inhibitor -31.9.
Screening CN1CN=C(N[N+](=O)[O-])N(Cc2ccco2)C1 returned Gli-Sufu block -1.5, LRH-1 inv ag -16.4, Shn3 inh set2 -9.8, NCOA2 inhibitor -34.9, SRC1 inh 7.4 and NCOA3 inh -7.6.
`Cc1nc2cc(-c3ccc(Cl)cc3)nn2c(C)c1CCC(=O)N1CCC2(CC1)OCCO2` gave Gli-Sufu block 14.7, LRH-1 inv ag -3.2, Shn3 inh set2 49.0, NCOA2 inhibitor 55.8*, SRC1 inh -3.6 and NCOA3 inh 16.8.
Cn1cccc1CN1CCN(C(=O)COc2ccccc2)CC1 was read as Gli-Sufu block -11.4, LRH-1 inv ag 8.2, Shn3 inh set2 -20.1, NCOA2 inhibitor 17.1, SRC1 inh -13.5 and NCOA3 inh -4.1.
CCCCN=C[C@]12CCC(O)CC1(O)CCC1[C@@H]2CC[C@]2(C)[C@H](C3C=CC(=O)O3)CCC12O (some centres not stated) was read as Gli-Sufu block 0.6, LRH-1 inv ag 97.1*, Shn3 inh set2 -30.8, NCOA2 inhibitor 42.3, SRC1 inh 77.6* and NCOA3 inh 80.2*.
CCOC(=O)[C@]12Cc3cc(OC)ccc3[C@H]1N(C1CCCCC1)C(=O)c1ccccc12 was read as LRH-1 inv ag 46.9 and NCOA2 inhibitor 8.7.
For OC1CN2CCC(O)C2C(O)C1O (configuration not stated) the results were NCOA2 inhibitor -4.4.
For C[C@]12CCC3C(CCC4=CC(O)CC[C@@]43/C=N/O)C1(O)CCC2C1=CC(=O)OC1 (some centres not stated) the results were Gli-Sufu block -2.4, LRH-1 inv ag 98.0*, Shn3 inh set2 14.0, NCOA2 inhibitor 49.5, SRC1 inh 78.3* and NCOA3 inh 71.0*.
For COC1CCC(OC2CC(C3(C)CCC4(CC(O)C(C)C(C(C)/C=C(\C)C(=O)C(C)CC(C)C(=O)O)O4)O3)OC3(OC(C4OC(O)(CO)C(C)CC4C)CC3C)C2C)OC1C (configuration not stated) the results were Gli-Sufu block 77.0*, LRH-1 inv ag 7.3, Shn3 inh set2 79.0, NCOA2 inhibitor -1.8, SRC1 inh -24.2 and NCOA3 inh 10.3.
`COC(=O)C1=C(c2ccc3ccccc3c2)C[C@@H]2CC[C@H]1N2C` gave Gli-Sufu block 0.9, LRH-1 inv ag -12.8, Shn3 inh set2 -16.1, NCOA2 inhibitor -0.9, SRC1 inh 8.7 and NCOA3 inh -4.1.
Cc1ccc(-c2cc(-c3ccc(C)cc3)[n+](-c3ccc(C(=O)[O-])cc3)c(-c3ccc(C)cc3)c2)cc1 was read as Gli-Sufu block 8.3, LRH-1 inv ag 0.7, Shn3 inh set2 -19.2, NCOA2 inhibitor -6.9, SRC1 inh -9.5 and NCOA3 inh 4.8.
For O=C1NC2C(O)C(O)C(O)C(O)C2c2cc3c(c(O)c21)OCO3 (configuration not stated) the results were Gli-Sufu block 71.9*, LRH-1 inv ag 98.1*, Shn3 inh set2 87.4*, NCOA2 inhibitor 74.5*, SRC1 inh 93.1* and NCOA3 inh 92.3*.
